# Test results from PubChem BioAssay.
# Calls of active or inactive are those of the source. Rule as the data show it, unless noted: active = inhibition above about 80%; inactive = the rest.
# How the values were obtained:
# [1] = LFS_MB_P medulloblastoma growth inhibition, cell-based, chromothripsis tumors, cisplatin or BGB combos (AID 1671449); conditions: LFS_MB_P medulloblastoma cells;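 also: cells exposed for 96 hours; 0% = vehicle DMSO and 100% = killing by high DMSO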
# [2] = HDN33 neuroblastoma growth inhibition, cell-based, chromothripsis tumors, cisplatin or BGB combos (AID 1671450); conditions: HDN33 neuroblastoma cells, stronger effect = higher value;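 also: cells exposed to compound for four days; 0% = vehicle DMSO and 100% = cell killing by high DMSO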
# [3] = ICB984 medulloblastoma cell growth inhibition, synergistic combos for chromothripsis tumors, cisplatin or BGB combos (AID 1671451; call rule not given here;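 also: cells exposed for 96 hours before readout; 0% = vehicle DMSO and 100% = killing by high DMSO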); conditions: ICB984 medulloblastoma cells, drug combinations, stronger effect = higher value
# [4] = LFS_MB_1R medulloblastoma cell growth inhibition, synergistic combos for chromothripsis tumors, cisplatin or BGB combos (AID 1671452); conditions: LFS_MB_1R medulloblastoma cells, stronger effect = higher value;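 also: cells exposed for 96 hours before readout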
# [5] = HTB85 osteosarcoma cell growth inhibition, synergistic combos for chromothripsis tumors, BGB or cisplatin IC20 combos (AID 1671453); conditions: HTB85 osteosarcoma cells, drug combinations, stronger effect = higher value;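 also: cells exposed for 96 hours before readout; 0% = vehicle DMSO and 100% = high DMSO killing control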
# [6] = CRL2098 osteosarcoma cell growth inhibition, synergistic combos for chromothripsis tumors, BGB or cisplatin IC20 combos (AID 1671454); conditions: CRL2098 osteosarcoma cells, drug combinations, stronger effect = higher value;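 also: cells exposed for 96 h before readout; 0% = vehicle DMSO and 100% = killing by high DMSO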
# [7] = HD-MB03 medulloblastoma cell growth inhibition, synergistic combos for chromothripsis tumors, BGB or cisplatin IC20 combos (AID 1671455; in the data active = inhibition above about 83%;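 also: 0% = vehicle DMSO and 100% = high DMSO as cytotoxic control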); conditions: HD-MB03 medulloblastoma cells, stronger effect = higher value
# [8] = UWB1.289 ovarian carcinoma cell growth inhibition, synergistic combos for chromothripsis tumors, BGB or cisplatin combos (AID 1671456); conditions: UWB1.289 ovarian carcinoma cells, stronger effect = higher value;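 also: cells exposed to compound for four days; 0% = vehicle DMSO and 100% = killing by high DMSO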
# [9] = LFS_MB_2R medulloblastoma cell growth inhibition, synergistic combos for chromothripsis tumors, cisplatin combos (AID 1671457); conditions: LFS_MB_2R medulloblastoma cells, stronger effect = higher value;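 also: cells exposed to compound for four days before readout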
# [10] = MDA-MB-436 breast carcinoma cell growth inhibition, synergistic combos for chromothripsis tumors, BGB or cisplatin combos (AID 1671458; call rule not given here;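 also: cells exposed for 96 hours; 0% = vehicle DMSO and 100% = killing by high DMSO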); conditions: MDA-MB-436 breast carcinoma growth inhibition, drug combinations, stronger effect = higher value
# [11] = UWB1.289_BRCA1 ovarian cancer growth, cell-based, BGB or cisplatin combinations (AID 1671459); conditions: UWB1.289 BRCA1 ovarian carcinoma, drug combinations, stronger effect = higher value
# [12] = human astrocyte viability loss, single and combined drugs, cytotoxicity control for chromothriptic childhood tumor combination screen, cell-based, BGB or cisplatin IC20 combos (AID 1671460); conditions: Human astrocytes, drug combinations, stronger effect = higher value;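 also: cells exposed to compounds for 96 hours before viability readout; 0% = vehicle and 100% = killing control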
# [13] = growth inhibition of BT084 medulloblastoma cells, cell-based, ICGC_MB145, cisplatin and BGB IC40 combos (AID 1671461); conditions: drug combinations, stronger effect = higher value;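 also: cells exposed to drugs for 96 hours; 0% = vehicle DMSO and 100% = high DMSO full killing control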
# [14] = growth inhibition of RCMB18 medulloblastoma cells, cell-based, cisplatin and BGB IC40 combos (AID 1671462); conditions: stronger effect = higher value;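 also: cells exposed to compound for four days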
# [15] = growth inhibition of CRL1545 osteosarcoma cells, cell-based, cisplatin and BGB IC20 combos (AID 1671464); conditions: stronger effect = higher value;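 also: cells exposed to compound for 96 hours before readout; 0% = vehicle DMSO and 100% = high DMSO killing control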
# [16] = measured here: combination with BGB IC40, at 0.05 µM
# [17] = measured here: with BGB IC20 combination, at 0.5 µM
# [18] = measured here: with cisplatin IC20 combination, at 0.5 µM
# [19] = measured here: combination with cisplatin, at 0.5 µM
# [20] = measured here: combination with cisplatin, at 5 µM
structure (smiles),measurement,setting,value
Nc1nc(NC2CC2)cc(-c2cccc(Cl)c2Cl)n1,inhibition,"[1]; at 0.5 µM, stronger effect = higher value",-24.4% (inactive)
same,inhibition,"[1]; measured here: combination with BGB IC20, at 0.005 µM",6.42%
same,inhibition,"[1]; measured here: combination with BGB IC40, at 0.005 µM",-13.3%
same,inhibition,[1]; [16],-3.68%
same,inhibition,"[1]; measured here: combination with cisplatin, at 0.5 µM, stronger effect = higher value",-27.2%
same,inhibition,"[1]; measured here: combination with cisplatin, at 5 µM, stronger effect = higher value",-1.92%
same,inhibition,"[2]; BGB combo, at 5 µM",4.24%
same,inhibition,[2]; at 0.5 µM,-22.2% (inactive)
same,inhibition,"[2]; cisplatin combo, at 5 µM",-25.5%
same,inhibition,[2]; [17],-14.4%
same,inhibition,[2]; [18],-33.4%
same,inhibition,"[2]; single agent, at 5 µM",1.5%
same,inhibition,"[3]; BGB IC20 combo, at 0.005 µM",-16.3%
same,inhibition,"[3]; BGB IC40 combo, at 0.005 µM",-42.9%
same,inhibition,"[3]; BGB IC40 combo, at 0.05 µM",-23.9%
same,inhibition,[3]; at 0.5 µM,-15.4% (inactive)
same,inhibition,"[3]; cisplatin combo, at 0.05 µM",-28.8%
same,inhibition,"[3]; cisplatin combo, at 0.5 µM",-25.9%
same,inhibition,"[3]; cisplatin combo, at 5 µM",-24%
same,inhibition,"[3]; measured here: 5 uM single agent, at 5 µM",-4.67%
same,inhibition,[4]; at 0.5 µM,-47.5% (inactive)
same,inhibition,[4]; [16],-29.4%
same,inhibition,[4]; [19],-115%
same,inhibition,[4]; [20],-60.1%
same,inhibition,[5]; at 0.5 µM,-20.9% (inactive)
same,inhibition,"[5]; measured here: with BGB IC20, at 0.5 µM",-3.53%
same,inhibition,"[5]; measured here: with BGB IC20, at 5 µM",-8.44%
same,inhibition,"[5]; measured here: with cisplatin IC20, at 0.5 µM",-38.1%
same,inhibition,"[5]; measured here: with cisplatin IC20, at 5 µM",-21.3%
same,inhibition,"[5]; single agent, at 5 µM",3.83%
same,inhibition,[6]; at 0.5 µM,-50% (inactive)
same,inhibition,"[6]; measured here: combination with BGB at IC20, at 0.5 µM",-42.1%
same,inhibition,"[6]; measured here: combination with cisplatin at IC20, at 0.5 µM",-36.5%
same,inhibition,[7]; at 0.5 µM,-12.4% (inactive)
same,inhibition,"[7]; measured here: combo with BGB at IC20, at 0.5 µM",-17%
same,inhibition,"[7]; measured here: combo with cisplatin at IC20, at 0.5 µM",-8.02%
same,inhibition,[8]; at 0.5 µM,-15.7% (inactive)
same,inhibition,"[8]; measured here: inhibition with BGB combination, at 0.05 µM",-10.8%
same,inhibition,"[8]; measured here: inhibition with cisplatin combination, at 0.05 µM",-19.7%
same,inhibition,[9]; at 0.5 µM,-12.8% (inactive)
same,inhibition,[9]; [19],-18%
same,inhibition,[9]; [20],18.1%
same,inhibition,[10]; at 0.5 µM,-5.02% (inactive)
same,inhibition,"[10]; measured here: BGB combination, at 0.5 µM",-1.67%
same,inhibition,"[10]; measured here: BGB combination, at 5 µM",10.3%
same,inhibition,"[10]; measured here: cisplatin combination, at 0.5 µM",-5.74%
same,inhibition,"[10]; measured here: cisplatin combination, at 5 µM",15.8%
same,inhibition,"[11]; BGB combination, concentration series, at 5 µM",9.28%
same,inhibition,[11]; at 0.5 µM,-9.72% (inactive)
same,inhibition,"[11]; cisplatin combination, concentration series, at 5 µM",10.7%
same,inhibition,[12]; at 0.5 µM,-2.78% (inactive)
same,inhibition,"[12]; measured here: combo with BGB IC20, at 0.5 µM",-4.24%
same,inhibition,"[12]; measured here: combo with cisplatin IC20, at 0.5 µM",6.45%
same,inhibition,[13]; at 0.5 µM,-9.21% (inactive)
same,inhibition,"[13]; cisplatin combination, at 0.5 µM",-6.21%
same,inhibition,"[13]; cisplatin combination, at 5 µM",-20.8%
same,inhibition,"[13]; measured here: BGB IC40 combination 0.05 uM, at 0.05 µM",-10.7%
same,inhibition,"[13]; single agent, at 5 µM",-6.16%
same,inhibition,[14]; at 0.5 µM,-8.4% (inactive)
same,inhibition,"[14]; cisplatin combo, at 5 µM",-0.639%
same,inhibition,"[14]; measured here: BGB IC40 combination, at 0.05 µM",-3.5%
same,inhibition,[14]; [19],-22.4%
same,inhibition,"[14]; single agent, at 5 µM",-28.4%
same,inhibition,[15]; at 0.5 µM,-36.8% (inactive)
same,inhibition,[15]; [17],-16.7%
same,inhibition,[15]; [18],-46.8%
same,inhibition,"[15]; single agent, at 0.05 µM",-25%
same,inhibition,"[15]; single agent, at 5 µM",-32.6%
